Experimental data as given in PubChem BioAssay (NCATS).
Results filed as inconclusive are left out. Entries that show only a call come without a potency. Activity calls are given as the source filed them. Calls follow the shape of the dose curve; as a rule, active = well fitted cell-killing curve with a large enough effect; inconclusive = small, poorly fitted or top-dose-only effect, or effect the other way; inactive = no such curve, though single readings can be large or run the other way.

How the values were obtained:
[1] = Quantitative High-Throughput drug screen in 47 multiple myeloma cell lines against the NCATS MIPE library collection: KMS34_JCRB cell viability assay (AID 1918985); also: nearly all actives have a fitted effect of over 40% in size
How it was run: (§1)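 Myeloma cells (500/well) treated with MIPE 4.0 compounds for 48 h at 37 °C, 5% CO2. Viability read as ATP via CellTiter-Glo luminescence after 5 min at RT; DMSO-only wells = 100%, media-only = 0% viability.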

[2] = Quantitative High-Throughput drug screen in 47 multiple myeloma cell lines against the NCATS MIPE library collection: OCIMY5_PLB cell viability assay (AID 1918988); also: nearly all actives have a fitted effect of over 65% in size; also: potency is read from the fitted curve at half-maximal effect
How it was run: as §1

[3] = Quantitative High-Throughput drug screen in 47 multiple myeloma cell lines against the NCATS MIPE library collection: OPM1_PLB cell viability assay (AID 1918989); also: nearly all actives have a fitted effect of over 40% in size; also: potency is read from the fitted curve at half-maximal effect
How it was run: as §1

[4] = Quantitative High-Throughput drug screen in 47 multiple myeloma cell lines against the NCATS MIPE library collection: U266_ATCC cell viability assay (AID 1919864); also: nearly all actives have a fitted effect of over 35% in size; also: potency is read from the fitted curve at half-maximal effect
How it was run: as §1

[5] = Quantitative High-Throughput drug screen in 47 multiple myeloma cell lines against the NCATS MIPE library collection: XG6_PLB cell viability assay (AID 1919865); also: nearly all actives have a fitted effect of over 40% in size; also: potency is read from the fitted curve at half-maximal effect
How it was run: as §1

[6] = Quantitative High-Throughput drug screen in 47 multiple myeloma cell lines against the NCATS MIPE library collection: XG1_PLB cell viability assay (AID 1919866); also: nearly all actives have a fitted effect of over 35% in size; also: potency is read from the fitted curve at half-maximal effect
How it was run: as §1

[7] = Quantitative High-Throughput drug screen in 47 multiple myeloma cell lines against the NCATS MIPE library collection: VP6_DJ cell viability assay (AID 1919867); also: nearly all actives have a fitted effect of over 40% in size; also: potency is read from the fitted curve at half-maximal effect
How it was run: as §1

[8] = Quantitative High-Throughput drug screen in 47 multiple myeloma cell lines against the NCATS MIPE library collection: UTMC2_PLB cell viability assay (AID 1919868); conditions: CellTiter-Glo ATP luminescence, 48 h; viability (% of DMSO control): at 45.8 µM (top of the series); also: nearly all actives have a fitted effect of over 55% in size; also: potency is read from the fitted curve at half-maximal effect
How it was run: as §1

[9] = Quantitative High-Throughput drug screen in 47 multiple myeloma cell lines against the NCATS MIPE library collection: PE2_PLB cell viability assay (AID 1919869); also: nearly all actives have a fitted effect of over 35% in size
How it was run: as §1

[10] = Quantitative High-Throughput drug screen in 47 multiple myeloma cell lines against the NCATS MIPE library collection: PCM6_Riken cell viability assay (AID 1919870); also: nearly all actives have a fitted effect of over 30% in size; also: potency is read from the fitted curve at half-maximal effect
How it was run: as §1

[11] = Quantitative High-Throughput drug screen in 47 multiple myeloma cell lines against the NCATS MIPE library collection: OPM2_DSMZ cell viability assay (AID 1919872); also: nearly all actives have a fitted effect of over 30% in size
How it was run: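 Inhibition of cell viability is measured here. Each line was plated at 500 cells per well, treated with MIPE 4.0 drugs, kept 48 hours at 37C, then assayed for ATP content by CellTiter-Glo luminescence.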

[12] = Quantitative High-Throughput drug screen in 47 multiple myeloma cell lines against the NCATS MIPE library collection: KMS11_JCRBsus cell viability assay (AID 1919873); also: nearly all actives have a fitted effect of over 50% in size; also: potency is read from the fitted curve at half-maximal effect
How it was run: as §1

[13] = Quantitative High-Throughput drug screen in 47 multiple myeloma cell lines against the NCATS MIPE library collection: KMS28BM_JCRB cell viability assay (AID 1919874); also: nearly all actives have a fitted effect of over 35% in size
How it was run: as §1

[14] = Quantitative High-Throughput drug screen in 47 multiple myeloma cell lines against the NCATS MIPE library collection: RPMI8226_ATCC cell viability assay (AID 1919871); also: nearly all actives have a fitted effect of over 30% in size; also: potency is read from the fitted curve at half-maximal effect
How it was run: as §1

[15] = Quantitative High-Throughput drug screen in 47 multiple myeloma cell lines against the NCATS MIPE library collection: OCIMY7_PLB cell viability assay (AID 1918987); conditions: OCI-MY7 myeloma viability, CellTiter-Glo ATP, 48 h; viability (% of DMSO): at 45.8 µM (top of the series); also: potency is read from the fitted curve at half-maximal effect; nearly all actives have a fitted effect of over 65% in size
How it was run: as §1

Compound | Potency [1] | Potency [2] | Potency [3] | Potency [4] | Potency [5] | Potency [6] | Potency [7] | Potency [8] | Potency [9] | Potency [10] | Potency [11] | Potency [12] | Potency [13] | Potency [14] | Potency [15]
NC1=N[C@H]2[C@H](CS[C@H]2CCCCC(=O)O)N1 | inactive | inactive | inactive | inactive | inactive | inactive | inactive | inactive | inactive | inactive | inactive | inactive | inactive | – | –
CC(=O)NC(CS)C(=O)O (stereo not drawn) | inactive | – | inactive | – | inactive | inactive | inactive | – | inactive | inactive | – | – | inactive | inactive | –
O=C(O)c1ccc(Nc2ncc3c(n2)-c2ccc(Cl)cc2C(c2c(F)cccc2F)=NC3)cc1 | – | 332 nM (active) | 5.9 µM (active) | 20.9 µM (active) | 662 nM (active) | 418 nM (active) | 5.9 µM (active) | 1.66 µM (active) | – | 16.6 µM (active) | – | 132 nM (active) | – | 14.8 µM (active) | 209 nM (active)
